For 34 compounds, growth results are on record in PubChem BioAssay (NCI).

About 83,000 compounds went through this panel and 20% of them were active in at least one assay; those are over-represented in the sample as a whole.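 Compound tested at a single concentration for 48 hours in 96-well plates; a percent growth value below 10 was scored as active.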 Values without a mark were called inactive. Activity calls are given as the source filed them.

The test system of this assay is HL-60(TB) leukemia. The assay is described as follows: NCI-60 one-dose screen, 48 h (100 = growth as untreated, 0 = no growth, -100 = all killed). To be noted: 10 µM unless noted.
With `Cc1nc(-c2cc3ccccc3oc2=O)ccc1C(=O)/C=C/c1ccccn1`, the growth was 32.9%.
To `Cc1ccc2c(n1)C(=O)C(Cl)=C(Nc1cccc(C)c1C)C2=O` belongs -23.2% (active); to `Cc1cccc2sc(/N=C(\N)C(Cl)(Cl)Cl)nc12`, 103%; to `CC(=O)Nc1nc2c(s1)C1=CC[C@H]3[C@@H]4CC[C@H](C(C)=O)[C@@]4(C)CC[C@@H]3[C@@]1(C)CC2`, 52.5%.
Take `CN1CCN(CCNc2nc(-c3cccc(NS(=O)(=O)c4cccc5c(N(C)C)cccc45)c3)cs2)CC1`: the growth is 45%.
Next, `CCN(CC)c1ccc(/C=N/NC(=O)c2ccc(NS(C)(=O)=O)cc2)c(O)c1`: 0.843% (active).
To `C#C[C@]1(O)CC[C@H]2[C@@H]3CC=C4c5sc(N(C)c6ccccc6)nc5CC[C@]4(C)[C@H]3CC[C@@]21C` belongs 61.8%; to `C(=N\Nc1nc(N/N=C/c2ccc3c(c2)OCO3)nc(N2CCCCC2)n1)/c1ccc2c(c1)OCO2`, 60.4%; to `COc1ccc([C@@H]2[C@@H](O)C(=O)N2c2cc(OC)c(OC)c(OC)c2)cc1F`, -15.8% (active).
Consider `CS(=O)(=O)c1ccc(/C(=N/N=C(N)N)c2ccc(F)cc2)cc1`, for which the growth was 97.8%.
To `CC(=O)c1cc(C(=O)c2ccc(Br)cc2)n2cc(C)cc(C)c12` belongs 83.3%; to `O=C(Nc1ccc2c(ccn2Cc2ccccn2)c1)c1cnccn1`, 131%; to `NNC(=O)c1sc2nc(-c3cnccn3)cc(-c3cccs3)c2c1N`, 105%.
Next, `NS(=O)(=O)c1ccc(Nc2nc(N/N=C/CCc3ccccc3)nc(Nc3ccccc3)n2)cc1`: 107%; `COc1cc(OC)c(S(N)(=O)=O)cc1C(=O)/C=C/c1ccc(C)cc1`: 6.73% (active).
Take `CC(=C(c1ccc(OCCCN(C)C)cc1)c1ccc(OCCCN(C)C)cc1)c1ccc(Cl)cc1`: the growth was 75.5%.
Next, `C#CCOc1ccccc1C(OC(=O)c1ccccc1)C(=O)NC(C)(C)C(C)(C)C` (centres undefined): 95.1%; `O=C1Nc2ccc(F)cc2/C1=C\C(=O)c1ccc(NS(=O)(=O)c2ccccc2)cc1`: 33.1%; `C#C[C@]1(O)CC[C@H]2[C@@H]3CC=C4c5sc(-c6cccc(F)c6)nc5CC[C@]4(C)[C@H]3CC[C@@]21C`: 79.6%.
With `COc1ccc2c(c1)oc1c3[nH]c4ccccc4c3c3c(c21)C(=O)N(O)C3=O`, the growth is 53.3%.
Next, `COc1cc(-c2nc(-c3ccccc3)[nH]c2-c2ccnc(NCCCNS(=O)(=O)c3ccc(C)cc3)n2)ccc1F`: 93.4%.
Next, `CC(=O)Oc1ccccc1C(=O)Nc1cc(C(C)C)ccc1C`: -28.4% (active); `CC(C)(C)n1nnnc1C(Nc1cccc2c1OCO2)c1cc2cccc3ccc4cccc1c4c32` (centres undefined): 85.2%.
Next, `COc1ccc(OC)c([C@H]2c3[nH]c4ccccc4c3C[C@H]3C(=O)N(CCCCCCC(=O)NO)CC(=O)N23)c1`: 91.1%; `COc1ccc(C(=O)c2c(N)c(C#N)cn2-c2ccccc2OC)cc1`: -7.7% (active).
As for `CN(c1ccc(F)cc1)S(=O)(=O)c1ccc(-c2cnc(C3CC3)o2)cc1`, the growth was -15.8% (active).
To `CC(O)C(NC(=O)C1CCCN1C(=O)CNC(=O)C1CC(=O)NCC(=O)NC(Cc2c[nH]c3ccccc23)C(=O)NC(Cc2ccc(O)cc2)C(=O)NCC(=O)NC(CO)C(=O)NC(CCC(N)=O)C(=O)NC(Cc2c[nH]c3ccccc23)C(=O)N1)C(=O)NCC(=O)NC(CCC(N)=O)C(=O)NC(CCCNC(=N)N)C(=O)NC(CC(=O)O)C(=O)O` (centres undefined) belongs 99.7%; to `Fc1ccc(-c2cn3c(-c4c[nH]c5ccc(Br)cc45)csc3n2)cc1`, 104%; to `OC1CCN(CCCOc2c3ccc(Cl)cc3nc3c2oc2ccccc23)CC1`, -35% (active).
To `O=C(/C=C/c1csc(Br)n1)NO` belongs -36.2% (active).
In the case of `O=C(O)c1ccc(-n2cc(CNc3ccc(F)cc3)c(-c3ccc(C(F)(F)F)cc3)n2)cc1`, the growth is 87.1%.
Next, `CC(=O)C1=C(C)NC(NNc2ccccc2)=NC1c1ccc([N+](=O)[O-])cc1` (centres undefined): 88.3%; `CCOC(=O)c1c(NC(=O)c2ccc(C(F)(F)F)cc2)sc2c3c(ccc12)OCN(C)C3`: -27.6% (active); `CCC(=O)Nc1ccc(-c2nc(-c3cccc(O)c3)c(-c3ccnc(Br)c3)[nH]2)cc1`: 35.6%.
